This passage reports outcome and AC50 results from PubChem BioAssay (EPA / NIEHS).

Records with an inconclusive call do not appear. Active and inactive are the calls of the source. How the source made its calls: active means hit-call score of the fitted dose curve at least 0.9, where 1 is the maximum; inconclusive means response in the unintended direction; inactive means score below 0.9.

In experiment [1] the target is Tyrosine-protein phosphatase non-receptor type 12 (Homo sapiens) (UniProt Q05209). In words: NVS_ENZ_hPTPN12: NovaScreen (NVS) Enzymatic Assay for human Protein Tyrosine Phosphatase Non-receptor Type 12 (PTPN12) (AID 2283204). Put shortly: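 Single-concentration duplicates (25 uM) preceded singleton concentration-response up to 50 uM for chemicals passing threshold. Cell-free recombinant PTPN12 activity was read 1.33 h after dosing via fluorescence after mobility-shift separation; loss of signal versus DMSO.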
Tyrosine-protein phosphatase non-receptor type 12 (Homo sapiens), sequence (Q05209 whole entry, looked up): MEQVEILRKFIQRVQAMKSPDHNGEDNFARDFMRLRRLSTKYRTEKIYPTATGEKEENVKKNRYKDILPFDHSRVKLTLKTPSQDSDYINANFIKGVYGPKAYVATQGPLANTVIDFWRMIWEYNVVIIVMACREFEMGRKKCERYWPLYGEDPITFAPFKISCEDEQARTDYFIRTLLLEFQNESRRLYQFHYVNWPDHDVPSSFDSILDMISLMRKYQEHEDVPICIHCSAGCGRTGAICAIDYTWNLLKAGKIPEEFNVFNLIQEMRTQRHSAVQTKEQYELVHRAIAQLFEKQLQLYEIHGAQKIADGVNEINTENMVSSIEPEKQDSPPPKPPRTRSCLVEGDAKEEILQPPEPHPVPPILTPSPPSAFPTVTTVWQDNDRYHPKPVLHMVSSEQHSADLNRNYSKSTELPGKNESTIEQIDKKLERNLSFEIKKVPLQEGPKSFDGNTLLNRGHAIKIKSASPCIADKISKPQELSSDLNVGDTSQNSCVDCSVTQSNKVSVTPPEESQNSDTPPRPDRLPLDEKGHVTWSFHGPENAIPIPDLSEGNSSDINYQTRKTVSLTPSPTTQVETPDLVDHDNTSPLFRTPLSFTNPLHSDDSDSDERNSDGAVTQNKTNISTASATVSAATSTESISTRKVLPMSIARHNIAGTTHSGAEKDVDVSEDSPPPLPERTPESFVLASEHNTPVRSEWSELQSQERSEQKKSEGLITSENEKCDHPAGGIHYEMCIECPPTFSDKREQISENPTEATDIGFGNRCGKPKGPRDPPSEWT

For experiment [2], the target named is Tyrosine-protein phosphatase non-receptor type 13 (Homo sapiens) (UniProt Q12923). Kind of experiment: NVS_ENZ_hPTPN13: NovaScreen (NVS) Enzymatic Assay for human Protein Tyrosine Phosphatase Non-receptor Type 13 (PTPN13) (AID 2283205). In outline: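 Cell-free assay of recombinant human PTPN13 with a fluorescent substrate, product separated by electrophoretic mobility shift and read 0.5 h after dosing. Primary screen at 25 uM in duplicate, then concentration-response up to 50 uM. Loss of signal fitted against DMSO.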

The target of experiment [3] is human Protein Tyrosine Phosphatase Non-receptor Type 4 (PTPN4), PTPN4 (gene 5775) (UniProt P29074). In words: NVS_ENZ_hPTPN4: NovaScreen (NVS) Enzymatic Assay for human Protein Tyrosine Phosphatase Non-receptor Type 4 (PTPN4) (AID 2283208). In outline: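 Cell-free assay of PTPN4 expressed in Sf9 cells, using a fluorescent substrate with product separated by mobility shift; read 1.33 h after dosing. Single-point screen at 25 uM, then concentration-response up to 50 uM. Loss of signal relative to DMSO.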
human Protein Tyrosine Phosphatase Non-receptor Type 4 (PTPN4), PTPN4 (gene 5775), sequence (P29074 whole entry, looked up): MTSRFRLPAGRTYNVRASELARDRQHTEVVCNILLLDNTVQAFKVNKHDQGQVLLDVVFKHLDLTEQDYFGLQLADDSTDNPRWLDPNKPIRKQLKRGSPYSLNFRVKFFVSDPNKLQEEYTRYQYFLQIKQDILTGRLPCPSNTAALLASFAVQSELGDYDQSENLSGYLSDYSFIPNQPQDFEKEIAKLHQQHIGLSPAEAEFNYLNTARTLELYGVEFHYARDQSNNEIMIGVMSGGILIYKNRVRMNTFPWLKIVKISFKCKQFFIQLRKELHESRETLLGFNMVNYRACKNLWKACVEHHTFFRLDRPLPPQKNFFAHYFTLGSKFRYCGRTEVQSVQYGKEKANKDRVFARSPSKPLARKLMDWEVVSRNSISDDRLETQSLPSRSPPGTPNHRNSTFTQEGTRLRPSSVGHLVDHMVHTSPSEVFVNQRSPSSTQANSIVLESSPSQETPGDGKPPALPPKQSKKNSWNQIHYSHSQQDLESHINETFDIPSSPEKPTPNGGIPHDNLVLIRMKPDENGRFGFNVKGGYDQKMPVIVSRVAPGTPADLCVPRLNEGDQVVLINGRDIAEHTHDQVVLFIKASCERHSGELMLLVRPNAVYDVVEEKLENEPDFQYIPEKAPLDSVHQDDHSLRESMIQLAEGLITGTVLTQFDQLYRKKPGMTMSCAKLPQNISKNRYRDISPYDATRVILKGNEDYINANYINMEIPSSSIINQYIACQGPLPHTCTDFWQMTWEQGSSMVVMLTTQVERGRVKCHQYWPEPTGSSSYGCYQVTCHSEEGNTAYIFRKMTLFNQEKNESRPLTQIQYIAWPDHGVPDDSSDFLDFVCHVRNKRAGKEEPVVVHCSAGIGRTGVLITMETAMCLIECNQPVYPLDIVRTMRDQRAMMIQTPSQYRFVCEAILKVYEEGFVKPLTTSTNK

The target in experiment [4] is human Protein Tyrosine Phosphatase Non-receptor Type 9 (PTPN9), PTPN9 (gene 5780) (UniProt P43378). Kind of experiment: NVS_ENZ_hPTPN9: NovaScreen (NVS) Enzymatic Assay for human Protein Tyrosine Phosphatase Non-receptor Type 9 (PTPN9) (AID 2283209). Put shortly:
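Sf9-expressed enzyme in a cell-free assay, fluorescence read 1.33 h after dosing with mobility-shift separation of substrate and product. Tested at 25 uM in duplicate, then up to 50 uM; signal loss versus DMSO.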

Experiment [5] has as its target human Protein Tyrosine Phosphatase Receptor Type B (PTPRB), PTPRB (gene 5787) (UniProt P23467). In words: NVS_ENZ_hPTPRB: NovaScreen (NVS) Enzymatic Assay for human Protein Tyrosine Phosphatase Receptor Type B (PTPRB) (AID 2283211). In outline:
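Recombinant human PTPRB with a fluorescent substrate, product separated by electrophoretic mobility shift; read 1 h after dosing. Primary screen in duplicate at 25 uM; actives then retested in concentration series; loss of signal versus DMSO.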

Experiment [6] deals with human Sirtuin 2 (SIRT2), SIRT2 (gene 22933) (UniProt Q8IXJ6). Kind of experiment: NVS_ENZ_hSIRT2: NovaScreen (NVS) Enzymatic Assay for human Sirtuin 2 (SIRT2) (AID 2283217). In outline: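 Cell-free recombinant human SIRT2, fluorescent substrate with product separated by electrophoretic mobility shift, 1 hr. Screened in duplicate at 25 uM; hits rerun singly in concentration-response up to 50 uM, relative to DMSO.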
human Sirtuin 2 (SIRT2), SIRT2 (gene 22933), sequence (Q8IXJ6 whole entry, looked up): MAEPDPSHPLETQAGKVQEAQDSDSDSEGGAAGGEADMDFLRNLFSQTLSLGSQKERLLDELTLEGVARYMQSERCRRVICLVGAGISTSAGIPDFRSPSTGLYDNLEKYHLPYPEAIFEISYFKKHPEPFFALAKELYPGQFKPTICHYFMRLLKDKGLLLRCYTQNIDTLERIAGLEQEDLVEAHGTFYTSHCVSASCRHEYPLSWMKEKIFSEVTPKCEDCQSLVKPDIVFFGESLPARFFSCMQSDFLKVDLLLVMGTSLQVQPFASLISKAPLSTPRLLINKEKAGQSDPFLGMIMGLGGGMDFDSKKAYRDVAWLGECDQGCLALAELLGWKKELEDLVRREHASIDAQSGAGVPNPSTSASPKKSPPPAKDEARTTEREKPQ

For experiment [7], the target named is human Sirtuin 1 (SIRT1), SIRT1 (gene 23411) (UniProt Q96EB6). Kind of experiment: NVS_ENZ_hSIRT1: NovaScreen (NVS) Enzymatic Assay for human Sirtuin 1 (SIRT1) (AID 2283219). Put shortly: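 Cell-free recombinant SIRT1 with a fluorescent substrate; substrate and product separated by electrophoretic mobility shift and read by fluorescence intensity, 1 h after dosing. Primary screen at 25 uM in duplicate; hits re-run in concentration-response up to 50 uM, relative to DMSO.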
human Sirtuin 1 (SIRT1), SIRT1 (gene 23411), sequence (Q96EB6 whole entry, looked up): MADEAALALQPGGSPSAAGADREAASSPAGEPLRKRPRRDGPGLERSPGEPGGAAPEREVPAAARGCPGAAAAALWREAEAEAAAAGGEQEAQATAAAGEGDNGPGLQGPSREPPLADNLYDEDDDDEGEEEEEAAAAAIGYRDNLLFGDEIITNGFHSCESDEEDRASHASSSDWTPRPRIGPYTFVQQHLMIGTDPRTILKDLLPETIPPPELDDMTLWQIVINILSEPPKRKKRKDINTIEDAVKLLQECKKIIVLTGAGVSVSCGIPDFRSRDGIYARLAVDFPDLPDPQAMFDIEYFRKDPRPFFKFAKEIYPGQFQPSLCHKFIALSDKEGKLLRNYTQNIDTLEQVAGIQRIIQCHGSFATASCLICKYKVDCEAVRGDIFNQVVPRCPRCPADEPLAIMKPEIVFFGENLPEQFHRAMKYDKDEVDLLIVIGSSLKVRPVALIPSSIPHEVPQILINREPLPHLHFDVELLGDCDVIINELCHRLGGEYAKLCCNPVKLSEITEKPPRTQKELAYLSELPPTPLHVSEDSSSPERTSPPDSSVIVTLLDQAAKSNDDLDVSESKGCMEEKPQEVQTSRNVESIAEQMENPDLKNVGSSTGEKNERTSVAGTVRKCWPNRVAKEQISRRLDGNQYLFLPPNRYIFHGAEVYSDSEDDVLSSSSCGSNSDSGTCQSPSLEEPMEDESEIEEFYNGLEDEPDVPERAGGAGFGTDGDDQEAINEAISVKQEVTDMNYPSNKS

Experiment [8] deals with human SRC Proto-Oncogene, Non-receptor Tyrosine Kinase (SRC), SRC (gene 6714) (UniProt P12931). In words: NVS_ENZ_hSRC: NovaScreen (NVS) Enzymatic Assay for human SRC Proto-Oncogene, Non-receptor Tyrosine Kinase (SRC) (AID 2283223). Put shortly:
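Cell-free kinase activity assay with fluorescent substrate, product separated by electrophoretic mobility shift, read 1 h after dosing. Duplicate single point at 25 uM, then concentration-response up to 50 uM; loss of signal versus DMSO.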

Experiment [9] deals with human Vascular Endothelial Growth Factor Receptor 2 (VEGFR2), KDR (gene 3791) (UniProt P35968). In words: NVS_ENZ_hVEGFR2: NovaScreen (NVS) Enzymatic Assay for human Vascular Endothelial Growth Factor Receptor 2 (VEGFR2) (AID 2283230). In outline: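 Cell-free recombinant VEGFR2 kinase, fluorescent substrate with electrophoretic mobility-shift separation; read 1 h after dosing. Screened at 25 uM in duplicate, hits to concentration-response up to 50 uM; loss-of-signal versus DMSO.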
human Vascular Endothelial Growth Factor Receptor 2 (VEGFR2), KDR (gene 3791), sequence (P35968 whole entry, looked up): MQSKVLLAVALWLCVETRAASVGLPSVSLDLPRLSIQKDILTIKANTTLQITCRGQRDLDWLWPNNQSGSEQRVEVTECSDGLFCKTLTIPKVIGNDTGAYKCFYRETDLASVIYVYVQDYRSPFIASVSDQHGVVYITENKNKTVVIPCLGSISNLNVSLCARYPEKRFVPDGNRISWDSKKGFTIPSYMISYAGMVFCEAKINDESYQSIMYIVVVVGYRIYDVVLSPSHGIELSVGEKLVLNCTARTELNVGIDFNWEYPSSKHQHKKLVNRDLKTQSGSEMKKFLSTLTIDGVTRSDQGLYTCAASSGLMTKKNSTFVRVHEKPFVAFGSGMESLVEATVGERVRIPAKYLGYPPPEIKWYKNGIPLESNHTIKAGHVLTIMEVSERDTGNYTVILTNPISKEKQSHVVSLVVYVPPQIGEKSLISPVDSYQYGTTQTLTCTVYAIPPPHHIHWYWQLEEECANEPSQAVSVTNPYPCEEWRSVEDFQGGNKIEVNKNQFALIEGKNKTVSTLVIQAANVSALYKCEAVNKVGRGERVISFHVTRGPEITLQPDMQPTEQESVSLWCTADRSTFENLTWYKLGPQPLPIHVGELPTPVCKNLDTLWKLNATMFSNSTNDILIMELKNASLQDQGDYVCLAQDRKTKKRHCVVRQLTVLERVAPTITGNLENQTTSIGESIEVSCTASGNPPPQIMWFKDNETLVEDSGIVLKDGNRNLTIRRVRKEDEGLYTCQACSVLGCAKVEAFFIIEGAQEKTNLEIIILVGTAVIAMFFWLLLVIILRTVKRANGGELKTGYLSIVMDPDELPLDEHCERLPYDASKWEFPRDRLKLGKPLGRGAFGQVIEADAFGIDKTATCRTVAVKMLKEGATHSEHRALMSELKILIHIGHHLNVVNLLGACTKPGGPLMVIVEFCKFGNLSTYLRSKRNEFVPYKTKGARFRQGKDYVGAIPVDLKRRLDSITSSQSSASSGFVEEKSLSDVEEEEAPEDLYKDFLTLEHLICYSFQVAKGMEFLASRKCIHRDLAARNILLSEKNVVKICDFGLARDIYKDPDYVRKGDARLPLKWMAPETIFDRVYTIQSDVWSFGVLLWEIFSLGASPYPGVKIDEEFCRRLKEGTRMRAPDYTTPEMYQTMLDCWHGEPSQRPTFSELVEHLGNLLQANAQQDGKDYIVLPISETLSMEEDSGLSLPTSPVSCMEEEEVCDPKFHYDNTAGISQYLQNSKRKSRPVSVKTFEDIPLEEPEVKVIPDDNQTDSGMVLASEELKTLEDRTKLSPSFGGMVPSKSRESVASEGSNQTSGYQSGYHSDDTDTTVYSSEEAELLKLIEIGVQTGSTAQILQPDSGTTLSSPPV

The target in experiment [10] is Tyrosine-protein phosphatase non-receptor type 11 (Homo sapiens) (UniProt Q06124). Kind of experiment: NVS_ENZ_hPTPN11: NovaScreen (NVS) Enzymatic Assay for human Protein Tyrosine Phosphatase Non-receptor Type 11 (PTPN11) (AID 2283202). In outline:
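Recombinant human PTPN11 activity on a fluorescent substrate, with substrate/product separated by electrophoretic mobility shift; read 0.5 h after dosing, loss of signal vs DMSO. Duplicate 25 uM screen, then concentration-response up to 50 uM.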

For experiment [11], the target named is Tyrosine-protein phosphatase non-receptor type 14 (Homo sapiens) (UniProt Q15678). In words: NVS_ENZ_hPTPN14: NovaScreen (NVS) Enzymatic Assay for human Protein Tyrosine Phosphatase Non-receptor Type 14 (PTPN14) (AID 2283206). In outline: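 Cell-free recombinant human PTPN14 with fluorescent substrate, read 0.5 h after dosing by fluorescence and electrophoretic mobility shift separating substrate from product. Primary screen at 25 uM in duplicate; hits run to 50 uM maximum; loss of signal versus DMSO.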

The target of experiment [12] is human Protein Tyrosine Phosphatase Non-receptor Type 6 (PTPN6), PTPN6 (gene 5777) (UniProt P29350). Kind of experiment: NVS_ENZ_hPTPN6: NovaScreen (NVS) Enzymatic Assay for human Protein Tyrosine Phosphatase Non-receptor Type 6 (PTPN6) (AID 2283210). Put shortly:
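Cell-free assay with recombinant PTPN6 expressed in SF9 cells, fluorescent substrate, product separated from substrate by electrophoretic mobility shift; read 1.33 hours after dosing. Primary screen in duplicate at 25 uM, actives retested in concentration series; DMSO baseline.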

Experiment [13] addresses human Protein Tyrosine Phosphatase Receptor Type F (PTPRF), PTPRF (gene 5792) (UniProt P10586). Kind of experiment: NVS_ENZ_hPTPRF: NovaScreen (NVS) Enzymatic Assay for human Protein Tyrosine Phosphatase Receptor Type F (PTPRF) (AID 2283213). In outline: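 Cell-free fluorescence enzyme assay with recombinant protein and substrate; product separated by electrophoretic mobility shift. Read 1 h after dosing, single 25 uM duplicate screen, then concentration-response up to 50 uM; loss of signal vs DMSO.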

The target of experiment [14] is human Protein Tyrosine Phosphatase Receptor Type M (PTPRM), PTPRM (gene 5797) (UniProt P28827). In words: NVS_ENZ_hPTPRM: NovaScreen (NVS) Enzymatic Assay for human Protein Tyrosine Phosphatase Receptor Type M (PTPRM) (AID 2283215). Put shortly: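 Cell-free recombinant PTPRM with fluorogenic substrate; product separated from substrate by electrophoretic mobility shift and read by fluorescence, 1.33 h after dosing. Primary screen single concentration (25 uM) in duplicate; actives retested in concentration series; loss of signal versus DMSO.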

Experiment [15] concerns the target human Vascular Endothelial Growth Factor Receptor 3 (VEGFR3), FLT4 (gene 2324) (UniProt P35916). In words: NVS_ENZ_hVEGFR3: NovaScreen (NVS) Enzymatic Assay for human Vascular Endothelial Growth Factor Receptor 3 (VEGFR3) (AID 2283229). Put shortly:
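Cell-free recombinant VEGFR3 kinase reaction with fluorescent substrate, read 1 h after dosing by electrophoretic mobility shift separation of substrate and product. Single-concentration duplicate screen at 25 uM, then concentration-response up to 50 uM; loss of activity versus DMSO.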

For experiment [16], the target named is human Sirtuin 3 (SIRT3), SIRT3 (gene 23410) (UniProt Q9NTG7). In words: NVS_ENZ_hSIRT3: NovaScreen (NVS) Enzymatic Assay for human Sirtuin 3 (SIRT3) (AID 2283222). Put shortly: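 Cell-free enzyme assay with recombinant protein and fluorescent substrate, product separated by electrophoretic mobility shift; read 1 hour after dosing. Screened in duplicate at 25 uM, then singleton concentration-response up to 50 uM; loss of signal versus DMSO.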

The target of experiment [17] is rabbit Imidazoline 2 Central (I2C), CKB (gene 100009085) (UniProt P00567). In words: NVS_ENZ_rabI2C: NovaScreen (NVS) Enzymatic Assay for rabbit Imidazoline 2 Central (I2C) (AID 2283228). Put shortly:
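Rabbit brain membranes, cell-free; readout by filter-based scintillation counting 1.5 hours after dosing, loss of signal vs DMSO. Initial duplicate test at 25 uM, then concentration-response with 50 uM top concentration.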

Experiment [18] deals with human Tropomyosin Receptor Kinase A (TRKA), NTRK1 (gene 4914) (UniProt P04629). In words: NVS_ENZ_hTrkA: NovaScreen (NVS) Enzymatic Assay for human Tropomyosin Receptor Kinase A (TRKA) (AID 2283224). Put shortly:
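Recombinant human TrkA activity read after 1 h by fluorescence with electrophoretic mobility shift separating substrate and product. Primary screen in duplicate at 25 uM; actives were rerun in concentration-response up to 50 uM. Loss of signal versus DMSO.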

Experiment [19] has as its target human Vascular Endothelial Growth Factor Receptor 1 (VEGFR1), FLT1 (gene 2321) (UniProt P17948). Kind of experiment: NVS_ENZ_hVEGFR1: NovaScreen (NVS) Enzymatic Assay for human Vascular Endothelial Growth Factor Receptor 1 (VEGFR1) (AID 2283226). In outline: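 Cell-free assay of recombinant human VEGFR1 kinase with substrate, measured 1 h after dosing; fluorescence with electrophoretic mobility-shift separation of substrate and product, referenced to DMSO; primary screen at 25 uM in duplicate, actives then run in concentration series.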

human SRC Proto-Oncogene, Non-receptor Tyrosine Kinase (SRC), SRC (gene 6714), sequence (P12931 whole entry, looked up): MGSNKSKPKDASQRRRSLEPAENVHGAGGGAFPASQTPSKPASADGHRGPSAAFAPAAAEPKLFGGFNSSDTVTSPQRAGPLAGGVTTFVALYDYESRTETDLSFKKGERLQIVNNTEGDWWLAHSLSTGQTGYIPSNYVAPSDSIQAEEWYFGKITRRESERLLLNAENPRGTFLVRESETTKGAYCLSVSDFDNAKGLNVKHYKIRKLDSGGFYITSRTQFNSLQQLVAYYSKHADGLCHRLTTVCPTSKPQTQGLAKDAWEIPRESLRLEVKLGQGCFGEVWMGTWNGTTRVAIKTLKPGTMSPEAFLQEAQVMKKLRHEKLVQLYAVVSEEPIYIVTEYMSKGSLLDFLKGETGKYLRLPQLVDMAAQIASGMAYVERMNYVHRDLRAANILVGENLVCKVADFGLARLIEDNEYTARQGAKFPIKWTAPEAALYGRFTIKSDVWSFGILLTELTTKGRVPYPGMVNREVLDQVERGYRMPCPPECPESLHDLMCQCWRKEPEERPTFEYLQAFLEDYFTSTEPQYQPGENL

As to `COCC(C)OCC(C)O` (stereo unspecified), the compound was called inactive in experiment [1], in experiment [2], in [3], in experiment [4], in experiment [5] and in experiment [6]. The call in experiment [7] and in [8] was inactive.
Consider `CC(C)(C)c1ccc(O)c(C(C)(C)C)c1`, for which the call in [9] was inactive.
Consider `CCCCCCCCCCCCc1ccccc1S(=O)(=O)O`, for which the AC50 in experiment [10] was 13.3 µM (active); in experiment [1], 11.3 µM (active); in experiment [2] it was 21.1 µM (active); in experiment [11] it was 38.2 µM (active); in [3] it was 19.8 µM (active); in experiment [4], 4.22 µM (active). In addition, the AC50 in experiment [12] was 13.4 µM (active); in [5], 25 µM (active); in experiment [13] it was 25 µM (active); in experiment [14] it was 16.3 µM (active); in experiment [6], 24.4 µM (active); in experiment [15], 9.14 µM (active). Moreover, the AC50 in [9] is 39.2 µM (active). Also, in experiment [8], the compound was called inactive.
On to `O=c1c(-c2ccc(O)cc2)coc2cc(O)ccc12`, for which the result in experiment [1] and in [11] was inactive.
Regarding `CCN(CC)CCNc1ccc(CNC=O)c2sc3ccc(OC)cc3c(=O)c12`, the result in experiment [2], in experiment [13], in experiment [6], in experiment [7], in experiment [16] and in [17] was inactive. Besides, the compound was called inactive in experiment [15] and in experiment [9].
In the case of `CCCCC(CC)COC(=O)CCCCC(=O)OCC(CC)CCCC` (stereo unspecified), in experiment [7], the call was inactive.
On to `O=C(O)Cc1cc(I)c(Oc2cc(I)c(O)c(I)c2)c(I)c1`, for which the result in experiment [8], in experiment [19], in experiment [15] and in [9] was inactive. Moreover, the AC50 in [18] was 1.6 µM (active).
For the compound `CN1CCC[C@H]1c1cccnc1`, in experiment [3], the compound was called inactive.
On to `COc1ccc([N+](=O)[O-])cc1N`, for which the compound was classed as inactive in experiment [12].

One may read the AC50 as the concentration at which the activity in the assay is half-maximal.
